# Experimental data taken from PMC7862700, “An all-to-all approach to the identification of sequence-specific readers for epigenetic DNA modifications on cytosine”.
# How the values were obtained:
# Test in all cases: DAPPL (digital affinity profiling via proximity ligation, sequencing); 10 mM Tris-HCl pH 7.5, 50 mM NaCl, 1 mM DTT, 4% glycerol, room temperature, 30 min; GST-TFs on glutathione beads, 16-mer random dsDNA library, 0.1% formaldehyde crosslink after washing; high values mean tight binding
# Settings in all cases: protein: recombinant; tags: N-terminal GST; dsDNA, one strand shown
# ELK1 = biological target: T1, ELK1 (Homo sapiens, UniProt P19419 1-428)
# T1 sequence: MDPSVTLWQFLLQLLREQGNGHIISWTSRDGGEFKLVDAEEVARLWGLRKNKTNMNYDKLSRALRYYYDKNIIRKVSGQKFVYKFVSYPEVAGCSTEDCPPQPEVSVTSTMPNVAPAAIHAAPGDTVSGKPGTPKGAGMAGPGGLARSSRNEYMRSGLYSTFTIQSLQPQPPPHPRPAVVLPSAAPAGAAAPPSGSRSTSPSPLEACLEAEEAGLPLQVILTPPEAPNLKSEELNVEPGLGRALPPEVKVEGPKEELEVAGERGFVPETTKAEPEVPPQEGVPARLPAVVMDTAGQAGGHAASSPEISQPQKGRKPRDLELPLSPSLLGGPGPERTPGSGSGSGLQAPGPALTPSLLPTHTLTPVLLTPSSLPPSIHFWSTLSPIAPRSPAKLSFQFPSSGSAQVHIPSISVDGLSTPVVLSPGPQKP
# Summary of the method: (§1)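 After expression in yeast as GST fusions, human transcription factors were bound to glutathione beads, DNA-barcoded and mixed with a tag-only sample. The pools were incubated with 200 nmole of a 16-mer random double-stranded DNA library in Tris/NaCl/DTT/glycerol buffer (30 min, room temperature), washed and crosslinked with 0.1% formaldehyde. Proximity ligation with BsaI/T4 ligase ran for 1 h at 37 °C, before PCR amplification and sequencing on an Illumina NextSeq500. Binding signal is a hexamer's read frequency for a factor divided by its frequency for the tag-only sample.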
# GABPA = biological target: T2, GABPA (Homo sapiens, UniProt Q06546 1-454)
# T2 sequence: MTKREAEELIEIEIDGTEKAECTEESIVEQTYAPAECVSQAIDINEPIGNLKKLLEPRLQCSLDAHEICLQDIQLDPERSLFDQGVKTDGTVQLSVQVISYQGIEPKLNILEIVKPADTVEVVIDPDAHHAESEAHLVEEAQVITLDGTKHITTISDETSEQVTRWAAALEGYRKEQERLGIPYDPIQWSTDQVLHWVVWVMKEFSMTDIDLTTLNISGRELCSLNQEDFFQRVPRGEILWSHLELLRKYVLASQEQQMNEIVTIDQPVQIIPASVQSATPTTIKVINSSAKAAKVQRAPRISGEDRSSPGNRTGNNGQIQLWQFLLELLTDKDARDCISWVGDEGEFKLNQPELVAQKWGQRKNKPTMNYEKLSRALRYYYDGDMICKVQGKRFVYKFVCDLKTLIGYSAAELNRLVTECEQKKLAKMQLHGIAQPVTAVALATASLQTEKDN
# Summary of the method: as §1
# ERG = biological target: T3, ERG (Homo sapiens, UniProt P11308 1-479)
# T3 sequence: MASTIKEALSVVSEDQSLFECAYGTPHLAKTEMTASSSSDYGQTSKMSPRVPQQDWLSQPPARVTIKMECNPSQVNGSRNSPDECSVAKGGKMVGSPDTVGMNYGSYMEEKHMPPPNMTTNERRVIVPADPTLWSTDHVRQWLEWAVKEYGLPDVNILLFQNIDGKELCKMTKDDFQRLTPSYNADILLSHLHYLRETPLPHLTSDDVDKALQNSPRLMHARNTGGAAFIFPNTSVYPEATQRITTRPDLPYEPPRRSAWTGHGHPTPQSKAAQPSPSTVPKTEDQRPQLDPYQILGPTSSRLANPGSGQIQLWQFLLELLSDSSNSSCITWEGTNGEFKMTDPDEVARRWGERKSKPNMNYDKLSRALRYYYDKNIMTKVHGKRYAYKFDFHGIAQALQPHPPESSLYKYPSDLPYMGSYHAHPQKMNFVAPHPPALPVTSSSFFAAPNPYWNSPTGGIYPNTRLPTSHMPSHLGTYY
# Summary of the method: as §1
# ELF1 = ELF1 (Homo sapiens, UniProt P32519 1-619)
# ELF1, sequence (P32519 whole entry): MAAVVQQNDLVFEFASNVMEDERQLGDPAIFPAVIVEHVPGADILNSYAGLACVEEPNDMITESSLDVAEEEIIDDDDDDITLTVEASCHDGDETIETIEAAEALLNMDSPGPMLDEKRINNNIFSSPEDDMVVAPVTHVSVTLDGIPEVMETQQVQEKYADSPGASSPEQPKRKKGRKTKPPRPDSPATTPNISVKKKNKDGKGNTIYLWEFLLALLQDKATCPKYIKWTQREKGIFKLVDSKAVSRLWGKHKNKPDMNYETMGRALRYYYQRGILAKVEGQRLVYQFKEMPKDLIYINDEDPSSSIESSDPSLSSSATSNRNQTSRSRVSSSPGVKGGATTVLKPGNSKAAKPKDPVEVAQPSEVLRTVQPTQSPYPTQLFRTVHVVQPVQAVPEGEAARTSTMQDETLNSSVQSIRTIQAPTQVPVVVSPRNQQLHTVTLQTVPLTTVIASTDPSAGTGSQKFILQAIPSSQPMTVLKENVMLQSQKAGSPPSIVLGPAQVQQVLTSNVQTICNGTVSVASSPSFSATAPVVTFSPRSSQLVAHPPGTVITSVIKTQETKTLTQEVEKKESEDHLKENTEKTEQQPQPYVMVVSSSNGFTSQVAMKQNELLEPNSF
# Summary of the method: as §1
# EHF = biological target: T4, EHF (Homo sapiens, UniProt Q9NZC4 1-300)
# T4 sequence: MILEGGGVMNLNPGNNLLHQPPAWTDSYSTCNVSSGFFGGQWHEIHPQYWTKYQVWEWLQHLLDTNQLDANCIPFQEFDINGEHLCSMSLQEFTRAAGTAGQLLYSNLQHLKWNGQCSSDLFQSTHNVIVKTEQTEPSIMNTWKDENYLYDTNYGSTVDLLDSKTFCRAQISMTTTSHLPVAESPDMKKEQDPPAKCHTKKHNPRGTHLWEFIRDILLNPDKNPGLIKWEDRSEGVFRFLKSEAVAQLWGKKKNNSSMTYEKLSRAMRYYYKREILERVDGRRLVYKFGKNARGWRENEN
# Summary of the method: as §1
# SPIB = SPIB (Homo sapiens, UniProt Q01892 1-262)
# SPIB, sequence (Q01892 whole entry): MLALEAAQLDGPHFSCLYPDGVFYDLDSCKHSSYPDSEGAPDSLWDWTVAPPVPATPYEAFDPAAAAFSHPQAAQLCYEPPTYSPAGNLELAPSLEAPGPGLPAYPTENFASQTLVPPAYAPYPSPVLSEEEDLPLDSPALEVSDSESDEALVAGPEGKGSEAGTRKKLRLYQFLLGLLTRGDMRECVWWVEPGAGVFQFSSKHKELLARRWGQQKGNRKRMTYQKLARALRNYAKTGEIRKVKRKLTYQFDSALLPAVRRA
# Summary of the method: as §1
# ETV5 = ETV5 (Homo sapiens, UniProt P41161 1-510)
# ETV5, sequence (P41161 whole entry): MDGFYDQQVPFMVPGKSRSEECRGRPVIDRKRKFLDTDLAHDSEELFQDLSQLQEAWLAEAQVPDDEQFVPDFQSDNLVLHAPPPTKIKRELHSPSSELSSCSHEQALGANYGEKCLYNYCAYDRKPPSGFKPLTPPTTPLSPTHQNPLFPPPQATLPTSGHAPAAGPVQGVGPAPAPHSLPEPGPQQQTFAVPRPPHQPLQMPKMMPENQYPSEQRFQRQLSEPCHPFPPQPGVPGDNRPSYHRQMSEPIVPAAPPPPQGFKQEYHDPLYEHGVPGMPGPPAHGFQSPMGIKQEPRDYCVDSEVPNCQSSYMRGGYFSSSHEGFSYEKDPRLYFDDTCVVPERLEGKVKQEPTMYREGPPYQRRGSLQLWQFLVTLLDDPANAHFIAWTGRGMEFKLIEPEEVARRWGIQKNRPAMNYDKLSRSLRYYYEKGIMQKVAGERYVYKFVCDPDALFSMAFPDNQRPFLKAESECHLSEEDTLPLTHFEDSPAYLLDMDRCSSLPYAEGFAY
# Summary of the method: as §1
# SPIC = biological target: T5, SPIC (Homo sapiens, UniProt Q8N5J4 1-248)
# T5 sequence: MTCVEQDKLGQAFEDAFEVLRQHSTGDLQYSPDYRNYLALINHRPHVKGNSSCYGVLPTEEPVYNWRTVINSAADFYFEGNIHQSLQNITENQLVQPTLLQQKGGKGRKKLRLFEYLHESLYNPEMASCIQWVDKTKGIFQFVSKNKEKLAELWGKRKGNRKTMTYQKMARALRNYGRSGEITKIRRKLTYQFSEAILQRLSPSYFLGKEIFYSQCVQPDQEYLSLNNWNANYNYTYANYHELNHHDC
# Summary of the method: as §1
# ELF4 = ELF4 (Homo sapiens, UniProt Q99607 1-663)
# ELF4, sequence (Q99607 whole entry): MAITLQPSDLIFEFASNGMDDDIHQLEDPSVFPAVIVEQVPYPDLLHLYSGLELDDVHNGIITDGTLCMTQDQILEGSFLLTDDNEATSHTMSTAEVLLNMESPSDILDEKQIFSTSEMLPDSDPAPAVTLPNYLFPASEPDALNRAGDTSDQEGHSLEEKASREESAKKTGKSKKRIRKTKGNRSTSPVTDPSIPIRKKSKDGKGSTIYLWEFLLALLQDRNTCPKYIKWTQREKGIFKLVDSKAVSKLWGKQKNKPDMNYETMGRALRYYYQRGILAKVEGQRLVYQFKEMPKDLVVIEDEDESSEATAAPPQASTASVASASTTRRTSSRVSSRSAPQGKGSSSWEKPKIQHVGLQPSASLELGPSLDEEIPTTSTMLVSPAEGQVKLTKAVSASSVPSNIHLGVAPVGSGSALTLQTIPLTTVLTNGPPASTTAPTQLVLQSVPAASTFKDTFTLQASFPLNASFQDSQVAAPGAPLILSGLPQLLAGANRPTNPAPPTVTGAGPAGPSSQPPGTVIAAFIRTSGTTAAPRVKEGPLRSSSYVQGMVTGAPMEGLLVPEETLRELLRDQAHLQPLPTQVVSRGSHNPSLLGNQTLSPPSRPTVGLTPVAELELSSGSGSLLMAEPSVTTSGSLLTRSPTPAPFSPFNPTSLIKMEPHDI
# Summary of the method: as §1
# ELK4 = biological target: T6, ELK4 (Homo sapiens, UniProt P28324-2 1-405)
# T6 sequence: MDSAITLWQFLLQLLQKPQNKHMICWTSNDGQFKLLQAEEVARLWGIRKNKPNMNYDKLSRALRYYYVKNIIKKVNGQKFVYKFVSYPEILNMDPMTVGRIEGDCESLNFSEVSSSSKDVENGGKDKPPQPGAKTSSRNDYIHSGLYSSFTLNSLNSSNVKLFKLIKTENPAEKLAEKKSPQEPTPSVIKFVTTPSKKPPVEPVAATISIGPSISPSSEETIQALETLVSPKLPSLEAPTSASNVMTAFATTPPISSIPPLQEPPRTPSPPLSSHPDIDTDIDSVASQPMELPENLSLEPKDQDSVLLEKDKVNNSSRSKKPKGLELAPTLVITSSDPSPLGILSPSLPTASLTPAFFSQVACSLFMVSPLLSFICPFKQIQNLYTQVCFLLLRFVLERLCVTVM
# Summary of the method: as §1
# ELF3 = biological target: T7, ELF3 (Homo sapiens, UniProt P78545 1-371)
# T7 sequence: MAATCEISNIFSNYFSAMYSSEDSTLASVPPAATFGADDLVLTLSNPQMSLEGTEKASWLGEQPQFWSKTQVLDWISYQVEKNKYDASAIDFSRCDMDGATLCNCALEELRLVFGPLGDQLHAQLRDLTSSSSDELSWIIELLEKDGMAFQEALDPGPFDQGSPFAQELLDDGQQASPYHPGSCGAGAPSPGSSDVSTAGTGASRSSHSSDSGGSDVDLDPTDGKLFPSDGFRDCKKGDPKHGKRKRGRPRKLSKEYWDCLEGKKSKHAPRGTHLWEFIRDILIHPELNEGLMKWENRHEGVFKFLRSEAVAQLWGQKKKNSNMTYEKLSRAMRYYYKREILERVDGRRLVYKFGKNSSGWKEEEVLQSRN
# Summary of the method: as §1
# ETV3L = biological target: T8, ETV3L (Homo sapiens, UniProt Q6ZN32 1-361)
# T8 sequence: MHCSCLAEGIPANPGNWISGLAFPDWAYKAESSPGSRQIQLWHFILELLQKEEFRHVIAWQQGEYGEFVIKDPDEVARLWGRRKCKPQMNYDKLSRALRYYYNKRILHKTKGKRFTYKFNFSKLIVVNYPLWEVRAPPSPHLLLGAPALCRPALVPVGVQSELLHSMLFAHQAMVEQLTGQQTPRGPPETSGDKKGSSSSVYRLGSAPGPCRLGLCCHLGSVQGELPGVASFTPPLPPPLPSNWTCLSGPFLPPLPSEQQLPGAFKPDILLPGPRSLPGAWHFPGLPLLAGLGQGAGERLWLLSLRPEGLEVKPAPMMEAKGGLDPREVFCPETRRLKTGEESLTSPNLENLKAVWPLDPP
# Summary of the method: as §1
# SPDEF = biological target: T9, SPDEF (Homo sapiens, UniProt O95238 1-335)
# T9 sequence: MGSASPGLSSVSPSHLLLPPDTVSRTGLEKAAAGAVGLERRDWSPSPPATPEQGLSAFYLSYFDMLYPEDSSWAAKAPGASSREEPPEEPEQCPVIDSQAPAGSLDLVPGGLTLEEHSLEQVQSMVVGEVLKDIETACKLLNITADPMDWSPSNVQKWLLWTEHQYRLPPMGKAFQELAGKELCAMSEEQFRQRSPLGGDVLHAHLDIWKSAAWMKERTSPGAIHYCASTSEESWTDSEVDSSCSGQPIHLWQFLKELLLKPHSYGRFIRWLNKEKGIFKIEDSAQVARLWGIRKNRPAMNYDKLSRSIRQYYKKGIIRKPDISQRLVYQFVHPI
# Summary of the method: as §1
# ETV7 = biological target: T10, ETV7 (Homo sapiens, UniProt Q9Y603 1-341)
# T10 sequence: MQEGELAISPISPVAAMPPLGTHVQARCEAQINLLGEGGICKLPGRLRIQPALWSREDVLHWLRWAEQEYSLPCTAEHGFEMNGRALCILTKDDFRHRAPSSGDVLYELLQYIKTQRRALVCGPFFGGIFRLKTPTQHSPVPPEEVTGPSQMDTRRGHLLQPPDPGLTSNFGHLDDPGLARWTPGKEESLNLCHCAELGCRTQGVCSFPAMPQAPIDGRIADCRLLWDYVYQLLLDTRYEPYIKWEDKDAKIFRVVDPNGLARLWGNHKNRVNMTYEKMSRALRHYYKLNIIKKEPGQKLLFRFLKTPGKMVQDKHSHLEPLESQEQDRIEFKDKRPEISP
# Summary of the method: as §1
# ETV6 = ETV6 (Homo sapiens, UniProt P41212 1-452)
# ETV6, sequence (P41212 whole entry): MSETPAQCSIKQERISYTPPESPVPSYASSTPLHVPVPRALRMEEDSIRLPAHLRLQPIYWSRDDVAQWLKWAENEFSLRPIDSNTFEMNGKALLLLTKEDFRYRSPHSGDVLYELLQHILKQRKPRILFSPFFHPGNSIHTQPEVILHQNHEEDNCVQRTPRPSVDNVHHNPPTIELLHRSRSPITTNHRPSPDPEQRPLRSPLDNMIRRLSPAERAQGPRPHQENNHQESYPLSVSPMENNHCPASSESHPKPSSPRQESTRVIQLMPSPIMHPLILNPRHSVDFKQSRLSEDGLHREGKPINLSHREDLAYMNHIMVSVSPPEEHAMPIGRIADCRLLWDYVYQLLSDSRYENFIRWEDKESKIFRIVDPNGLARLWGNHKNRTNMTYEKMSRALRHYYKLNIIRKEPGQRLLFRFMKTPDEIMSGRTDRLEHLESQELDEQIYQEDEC
# Summary of the method: as §1
sequence,measurement,setting,value
GTACGA,binding signal,ELK1,"1.03 fold enrichment (6-mer frequency, TF over GST control)"
same,binding signal,GABPA,"1.14 fold enrichment (6-mer frequency, TF over GST control)"
same,binding signal,ERG,"1.04 fold enrichment (6-mer frequency, TF over GST control)"
same,binding signal,ELF1,"1.08 fold enrichment (6-mer frequency, TF over GST control)"
same,binding signal,EHF,"1.04 fold enrichment (6-mer frequency, TF over GST control)"
same,binding signal,SPIB,"1.05 fold enrichment (6-mer frequency, TF over GST control)"
same,binding signal,ETV5,"1.02 fold enrichment (6-mer frequency, TF over GST control)"
same,binding signal,SPIC,"1.02 fold enrichment (6-mer frequency, TF over GST control)"
same,binding signal,ELF4,"1.11 fold enrichment (6-mer frequency, TF over GST control)"
same,binding signal,ELK4,"1.04 fold enrichment (6-mer frequency, TF over GST control)"
same,binding signal,ELF3,"1.11 fold enrichment (6-mer frequency, TF over GST control)"
same,binding signal,ETV3L,"1.09 fold enrichment (6-mer frequency, TF over GST control)"
same,binding signal,SPDEF,"1.02 fold enrichment (6-mer frequency, TF over GST control)"
same,binding signal,ETV7,"1.16 fold enrichment (6-mer frequency, TF over GST control)"
same,binding signal,ETV6,"1.05 fold enrichment (6-mer frequency, TF over GST control)"
